Reference: PubChem BioAssay (NCATS)
Activity calls are given as the source filed them. Calls follow the shape of the dose curve; as a rule, active = well fitted curve in the direction sought with a large enough effect; inactive = no such curve, though single readings can be large or run the other way.

These compounds were tested against Alpha-galactosidase (Coffea arabica) (UniProt Q42656) (assay: Counterscreen for Glucocerebrosidase Inhibitors: qHTS Assay for Coffee Bean alpha-Galactosidase at pH 5.9 (AID 998)). Conditions: coffee bean alpha-galactosidase enzyme assay; series mostly up to 76.9 µM.
Summary of the method: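 Compounds were titrated from 0.7 nM to 77 uM against green coffee bean alpha-galactosidase (2 nM) using 80 uM fluorogenic 4-methylumbelliferyl substrate. After 20 min at room temperature, reactions were stopped at pH 10 and read by fluorescence.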

Alpha-galactosidase (Coffea arabica), sequence (Q42656 whole entry, looked up): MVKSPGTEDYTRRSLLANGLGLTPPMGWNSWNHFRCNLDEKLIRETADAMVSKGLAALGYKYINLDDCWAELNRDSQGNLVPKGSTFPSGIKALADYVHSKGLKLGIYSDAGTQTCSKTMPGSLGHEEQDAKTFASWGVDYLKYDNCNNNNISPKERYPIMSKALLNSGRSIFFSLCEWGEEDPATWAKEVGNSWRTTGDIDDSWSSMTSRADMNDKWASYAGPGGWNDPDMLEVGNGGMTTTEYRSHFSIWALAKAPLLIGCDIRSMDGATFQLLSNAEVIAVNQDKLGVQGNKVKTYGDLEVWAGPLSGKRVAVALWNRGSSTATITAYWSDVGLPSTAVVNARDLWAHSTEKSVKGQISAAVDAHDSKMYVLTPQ

| Compound | outcome |
| --- | --- |
| Nc1nnc(-c2cccc(Cl)c2Cl)c(N)n1 | inactive |
| O=C(C1CCCCC1)N1CC(=O)N2CCc3ccccc3C2C1 (stereo unspecified) | inactive |
| CN(C)CCC=C1c2ccccc2C=Cc2ccccc21 | inactive |
| CN[C@H]1CC[C@@H](c2ccc(Cl)c(Cl)c2)c2ccccc21 | inactive |
| O=C(CCCN1CCC(O)(c2ccc(Cl)cc2)CC1)c1ccc(F)cc1 | inactive |
| CC(C)NCC(O)COc1cccc2[nH]ccc12 (stereo unspecified) | inactive |
| NS(=O)(=O)Cc1noc2ccccc12 | inactive |
| CC(C)[N+](C)(CCOC(=O)C1c2ccccc2Oc2ccccc21)C(C)C | inactive |
| CC(C)OC(=O)C(C)(C)Oc1ccc(C(=O)c2ccc(Cl)cc2)cc1 | inactive |
| COC(=O)[C@H]1[C@H]2C[C@@H]3c4[nH]c5cc(OC)ccc5c4CCN3C[C@H]2C[C@@H](OC(=O)c2cc(OC)c(OC)c(OC)c2)[C@@H]1OC | inactive |
| N=c1nc(N2CCCCC2)cc(N)n1O | inactive |
| CCN(CC)CCOC(=O)C1(C2CCCCC2)CCCCC1 | inactive |
| Cc1cnc(C(=O)NCCc2ccc(S(=O)(=O)NC(=O)NC3CCCCC3)cc2)cn1 | inactive |
| Clc1ccc(C(c2ccccc2Cl)C(Cl)Cl)cc1 (stereo unspecified) | inactive |
| CN(C)CCCN1c2ccccc2Sc2ccc(Cl)cc21 | inactive |
| CC(C)(C)NC(=O)[C@H]1CC[C@H]2[C@@H]3CC[C@H]4NC(=O)C=C[C@]4(C)[C@H]3CC[C@]12C | inactive |
| Cc1ccccc1N1C(=O)c2cc(S(N)(=O)=O)c(Cl)cc2NC1C (stereo unspecified) | inactive |
| CCN(CC)CCNC(=O)c1cc(Cl)c(N)cc1OC | inactive |

| Compound | outcome |
| --- | --- |
| Cc1[nH]c(=O)c(C#N)cc1-c1ccncc1 | inactive |
| CCOC(=O)c1ncn2c1CN(C)C(=O)c1cc(F)ccc1-2 | inactive |
| CC1(C)NC(=O)N(c2ccc([N+](=O)[O-])c(C(F)(F)F)c2)C1=O | inactive |
| Cc1cn[nH]c1 | inactive |
| O=NN(CCCl)C(=O)NCCCl | inactive |
| CCCCc1oc2ccccc2c1C(=O)c1cc(I)c(OCCN(CC)CC)c(I)c1 | inactive |
| CC/C(=C(\c1ccccc1)c1ccc(OCCN(C)C)cc1)c1ccccc1 | inactive |
| CC1=NS(=O)(=O)c2cc(Cl)ccc2N1 | inactive |
| Fc1ccc([C@@H]2CCNC[C@H]2COc2ccc3c(c2)OCO3)cc1 | inactive |
| Cc1cn([C@H]2C=C[C@@H](CO)O2)c(=O)[nH]c1=O | inactive |
| Nc1nc2c(ncn2COC(CO)CO)c(=O)[nH]1 | inactive |
| CCCN(CCC)CCc1cccc2c1CC(=O)N2 | inactive |
| O=C1CCc2cc(OCCCCc3nnnn3C3CCCCC3)ccc2N1 | inactive |
| Cc1ccc(S(=O)(=O)NC(=O)NN2CCCCCC2)cc1 | inactive |
| CN1CCN(C2=Nc3ccccc3Oc3ccc(Cl)cc32)CC1 | inactive |
| Nc1nc2c(ncn2COCCO)c(=O)[nH]1 | inactive |
| Clc1ccc2c(c1)C(N1CCNCC1)=Nc1ccccc1O2 | inactive |
| CN/C(=C\[N+](=O)[O-])NCCSCc1ccc(CN(C)C)o1 | inactive |
